Columns and labels:
[1] = target: T1, Testis-specific serine/threonine-protein kinase 1 (Homo sapiens) (UniProt Q9BXA7); conditions: at 1 µM
T1 sequence (whole entry): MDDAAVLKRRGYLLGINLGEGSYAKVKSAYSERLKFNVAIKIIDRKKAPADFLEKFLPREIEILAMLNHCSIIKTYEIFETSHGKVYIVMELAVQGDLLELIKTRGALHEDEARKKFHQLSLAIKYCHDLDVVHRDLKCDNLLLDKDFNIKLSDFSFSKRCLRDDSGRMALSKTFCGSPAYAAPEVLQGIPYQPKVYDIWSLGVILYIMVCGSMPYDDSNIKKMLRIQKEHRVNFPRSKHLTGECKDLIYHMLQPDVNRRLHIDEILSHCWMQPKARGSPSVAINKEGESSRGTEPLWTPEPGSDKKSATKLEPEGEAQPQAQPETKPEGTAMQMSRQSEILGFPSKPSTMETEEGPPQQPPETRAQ

[2] = target: T1, Testis-specific serine/threonine-protein kinase 1 (Homo sapiens); conditions: at 10 µM
[3] = target: T2, Testis-specific serine/threonine-protein kinase 2 (Homo sapiens) (UniProt Q96PF2); conditions: at 10 µM
T2 sequence (whole entry): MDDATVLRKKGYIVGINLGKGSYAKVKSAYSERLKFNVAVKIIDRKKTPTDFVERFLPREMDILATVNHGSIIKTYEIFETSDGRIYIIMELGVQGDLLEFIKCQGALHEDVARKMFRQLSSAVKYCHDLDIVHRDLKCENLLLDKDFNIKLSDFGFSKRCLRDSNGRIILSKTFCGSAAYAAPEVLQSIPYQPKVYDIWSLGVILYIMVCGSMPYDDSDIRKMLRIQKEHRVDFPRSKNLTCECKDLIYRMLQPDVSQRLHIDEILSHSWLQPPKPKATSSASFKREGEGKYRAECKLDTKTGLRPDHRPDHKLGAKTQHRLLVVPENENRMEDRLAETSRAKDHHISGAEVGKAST

[4] = target: T3, Tyrosine-protein kinase Tec (Homo sapiens) (UniProt P42680); conditions: at 1 µM
T3 sequence (whole entry): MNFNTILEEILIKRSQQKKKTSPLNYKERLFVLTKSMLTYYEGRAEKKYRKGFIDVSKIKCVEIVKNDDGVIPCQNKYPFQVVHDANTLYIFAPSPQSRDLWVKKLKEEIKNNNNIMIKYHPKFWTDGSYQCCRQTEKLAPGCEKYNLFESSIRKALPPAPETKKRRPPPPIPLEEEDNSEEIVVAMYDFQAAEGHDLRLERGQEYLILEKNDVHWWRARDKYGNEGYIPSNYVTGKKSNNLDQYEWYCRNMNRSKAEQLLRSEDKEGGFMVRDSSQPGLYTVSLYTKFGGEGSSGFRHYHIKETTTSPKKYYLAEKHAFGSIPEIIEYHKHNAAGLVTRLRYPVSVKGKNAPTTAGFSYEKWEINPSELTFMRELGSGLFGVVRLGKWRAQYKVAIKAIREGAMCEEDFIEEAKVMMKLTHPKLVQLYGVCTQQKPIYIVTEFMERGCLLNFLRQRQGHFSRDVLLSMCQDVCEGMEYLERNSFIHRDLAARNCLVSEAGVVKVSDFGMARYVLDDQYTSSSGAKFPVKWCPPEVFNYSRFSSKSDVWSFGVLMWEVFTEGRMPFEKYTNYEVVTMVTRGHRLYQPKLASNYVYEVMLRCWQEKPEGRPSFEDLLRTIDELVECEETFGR

[5] = target: T3, Tyrosine-protein kinase Tec (Homo sapiens); conditions: at 10 µM
[6] = target: Angiopoietin-1 receptor (Homo sapiens) (UniProt Q02763); conditions: at 1 µM
[7] = target: Angiopoietin-1 receptor (Homo sapiens) (UniProt Q02763); conditions: at 10 µM
[8] = target: High affinity nerve growth factor receptor (Homo sapiens) (UniProt P04629); conditions: at 1 µM
[9] = target: High affinity nerve growth factor receptor (Homo sapiens) (UniProt P04629); conditions: at 10 µM
[10] = target: T4, Tyrosine-protein kinase TXK (Homo sapiens) (UniProt P42681); conditions: at 10 µM
T4 sequence (whole entry): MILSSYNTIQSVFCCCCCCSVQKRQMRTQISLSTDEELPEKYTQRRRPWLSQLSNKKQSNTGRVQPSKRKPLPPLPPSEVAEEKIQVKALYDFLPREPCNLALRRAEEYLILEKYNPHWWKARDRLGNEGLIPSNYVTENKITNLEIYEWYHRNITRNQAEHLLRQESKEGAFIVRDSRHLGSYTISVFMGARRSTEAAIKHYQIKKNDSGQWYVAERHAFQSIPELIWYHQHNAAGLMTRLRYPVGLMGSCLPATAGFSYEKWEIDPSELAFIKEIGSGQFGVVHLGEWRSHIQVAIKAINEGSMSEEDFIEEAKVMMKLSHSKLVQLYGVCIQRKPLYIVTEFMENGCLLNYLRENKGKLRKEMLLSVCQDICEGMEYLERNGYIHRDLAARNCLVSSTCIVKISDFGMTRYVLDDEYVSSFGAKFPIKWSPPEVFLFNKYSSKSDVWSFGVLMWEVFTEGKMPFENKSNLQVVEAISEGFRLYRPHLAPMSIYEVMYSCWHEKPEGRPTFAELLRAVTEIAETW

[11] = target: T5, Serine/threonine-protein kinase ULK2 (Homo sapiens) (UniProt Q8IYT8); conditions: at 10 µM
T5 sequence (whole entry): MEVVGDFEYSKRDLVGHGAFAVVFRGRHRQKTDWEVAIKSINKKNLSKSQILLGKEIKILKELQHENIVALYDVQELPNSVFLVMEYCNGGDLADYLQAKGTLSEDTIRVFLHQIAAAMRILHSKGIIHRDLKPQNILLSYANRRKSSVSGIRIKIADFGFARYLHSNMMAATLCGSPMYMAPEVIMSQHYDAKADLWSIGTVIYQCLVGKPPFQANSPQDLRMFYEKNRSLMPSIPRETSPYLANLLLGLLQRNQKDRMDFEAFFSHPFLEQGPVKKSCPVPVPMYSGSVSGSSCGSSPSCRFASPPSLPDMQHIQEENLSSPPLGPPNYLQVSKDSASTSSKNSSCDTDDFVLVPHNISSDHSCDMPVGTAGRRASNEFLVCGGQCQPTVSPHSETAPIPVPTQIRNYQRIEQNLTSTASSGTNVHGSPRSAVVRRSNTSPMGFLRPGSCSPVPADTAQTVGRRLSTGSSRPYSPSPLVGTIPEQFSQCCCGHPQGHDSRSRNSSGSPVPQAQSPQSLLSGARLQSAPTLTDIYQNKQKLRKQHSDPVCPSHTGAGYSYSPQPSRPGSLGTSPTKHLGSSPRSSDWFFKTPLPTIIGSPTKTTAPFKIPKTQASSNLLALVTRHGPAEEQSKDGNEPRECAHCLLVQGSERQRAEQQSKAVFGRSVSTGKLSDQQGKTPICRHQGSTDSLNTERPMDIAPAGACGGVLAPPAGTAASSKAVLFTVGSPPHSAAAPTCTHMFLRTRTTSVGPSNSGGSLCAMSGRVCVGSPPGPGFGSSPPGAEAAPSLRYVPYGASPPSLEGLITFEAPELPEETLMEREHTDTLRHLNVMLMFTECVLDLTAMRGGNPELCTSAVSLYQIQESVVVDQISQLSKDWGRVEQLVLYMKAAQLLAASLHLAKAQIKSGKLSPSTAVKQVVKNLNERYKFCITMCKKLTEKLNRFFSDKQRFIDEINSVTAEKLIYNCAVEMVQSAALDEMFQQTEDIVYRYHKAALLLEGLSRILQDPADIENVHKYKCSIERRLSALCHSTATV

[12] = target: T6, Serine/threonine-protein kinase ULK3 (Homo sapiens) (UniProt Q6PHR2); conditions: at 1 µM
T6 sequence (whole entry): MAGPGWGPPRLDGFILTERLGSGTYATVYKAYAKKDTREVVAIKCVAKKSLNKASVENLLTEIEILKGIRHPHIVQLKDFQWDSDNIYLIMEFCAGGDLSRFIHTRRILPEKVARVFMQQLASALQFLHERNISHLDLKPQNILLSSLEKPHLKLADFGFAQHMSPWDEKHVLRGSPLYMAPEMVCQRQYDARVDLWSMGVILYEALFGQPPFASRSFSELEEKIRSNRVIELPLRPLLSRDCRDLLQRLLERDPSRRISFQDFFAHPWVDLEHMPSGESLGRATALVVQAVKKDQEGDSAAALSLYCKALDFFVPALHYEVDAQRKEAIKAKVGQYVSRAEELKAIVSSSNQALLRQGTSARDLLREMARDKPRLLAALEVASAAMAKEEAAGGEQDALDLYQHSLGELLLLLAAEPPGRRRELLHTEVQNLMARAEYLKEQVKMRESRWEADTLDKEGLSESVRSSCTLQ

[13] = target: T6, Serine/threonine-protein kinase ULK3 (Homo sapiens); conditions: at 10 µM
[14] = target: Serine/threonine-protein kinase VRK2 (Homo sapiens) (UniProt Q86Y07); conditions: at 1 µM
[15] = target: Serine/threonine-protein kinase VRK2 (Homo sapiens) (UniProt Q86Y07); conditions: at 10 µM
[16] = target: Serine/threonine-protein kinase WNK2 (Homo sapiens) (UniProt Q9Y3S1); conditions: at 1 µM;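 further: residual WNK2 kinase activity expressed as percent of uninhibited control, assayed in MOPS buffer at pH 7.0 containing EDTA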
[17] = target: BDNF/NT-3 growth factors receptor (Homo sapiens) (UniProt Q16620); conditions: at 1 µM
[18] = target: BDNF/NT-3 growth factors receptor (Homo sapiens) (UniProt Q16620); conditions: at 10 µM
[19] = target: T4, Tyrosine-protein kinase TXK (Homo sapiens); conditions: at 1 µM
[20] = target: T5, Serine/threonine-protein kinase ULK2 (Homo sapiens); conditions: at 1 µM

Sequence of Serine/threonine-protein kinase VRK2 (Homo sapiens) (Q86Y07 whole entry): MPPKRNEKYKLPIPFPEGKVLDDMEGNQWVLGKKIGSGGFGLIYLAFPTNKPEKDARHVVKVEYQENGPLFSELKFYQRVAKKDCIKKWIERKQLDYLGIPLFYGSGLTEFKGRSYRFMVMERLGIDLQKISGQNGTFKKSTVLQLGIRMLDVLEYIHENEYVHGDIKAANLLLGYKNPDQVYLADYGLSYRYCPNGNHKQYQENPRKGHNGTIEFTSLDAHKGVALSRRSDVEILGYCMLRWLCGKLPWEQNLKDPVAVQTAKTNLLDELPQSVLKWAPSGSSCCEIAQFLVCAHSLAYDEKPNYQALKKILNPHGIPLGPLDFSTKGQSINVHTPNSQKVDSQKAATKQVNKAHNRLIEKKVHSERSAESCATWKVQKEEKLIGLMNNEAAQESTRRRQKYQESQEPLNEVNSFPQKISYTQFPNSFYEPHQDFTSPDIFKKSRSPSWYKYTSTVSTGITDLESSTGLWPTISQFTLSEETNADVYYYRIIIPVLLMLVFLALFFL
Sequence of Angiopoietin-1 receptor (Homo sapiens) (Q02763 whole entry): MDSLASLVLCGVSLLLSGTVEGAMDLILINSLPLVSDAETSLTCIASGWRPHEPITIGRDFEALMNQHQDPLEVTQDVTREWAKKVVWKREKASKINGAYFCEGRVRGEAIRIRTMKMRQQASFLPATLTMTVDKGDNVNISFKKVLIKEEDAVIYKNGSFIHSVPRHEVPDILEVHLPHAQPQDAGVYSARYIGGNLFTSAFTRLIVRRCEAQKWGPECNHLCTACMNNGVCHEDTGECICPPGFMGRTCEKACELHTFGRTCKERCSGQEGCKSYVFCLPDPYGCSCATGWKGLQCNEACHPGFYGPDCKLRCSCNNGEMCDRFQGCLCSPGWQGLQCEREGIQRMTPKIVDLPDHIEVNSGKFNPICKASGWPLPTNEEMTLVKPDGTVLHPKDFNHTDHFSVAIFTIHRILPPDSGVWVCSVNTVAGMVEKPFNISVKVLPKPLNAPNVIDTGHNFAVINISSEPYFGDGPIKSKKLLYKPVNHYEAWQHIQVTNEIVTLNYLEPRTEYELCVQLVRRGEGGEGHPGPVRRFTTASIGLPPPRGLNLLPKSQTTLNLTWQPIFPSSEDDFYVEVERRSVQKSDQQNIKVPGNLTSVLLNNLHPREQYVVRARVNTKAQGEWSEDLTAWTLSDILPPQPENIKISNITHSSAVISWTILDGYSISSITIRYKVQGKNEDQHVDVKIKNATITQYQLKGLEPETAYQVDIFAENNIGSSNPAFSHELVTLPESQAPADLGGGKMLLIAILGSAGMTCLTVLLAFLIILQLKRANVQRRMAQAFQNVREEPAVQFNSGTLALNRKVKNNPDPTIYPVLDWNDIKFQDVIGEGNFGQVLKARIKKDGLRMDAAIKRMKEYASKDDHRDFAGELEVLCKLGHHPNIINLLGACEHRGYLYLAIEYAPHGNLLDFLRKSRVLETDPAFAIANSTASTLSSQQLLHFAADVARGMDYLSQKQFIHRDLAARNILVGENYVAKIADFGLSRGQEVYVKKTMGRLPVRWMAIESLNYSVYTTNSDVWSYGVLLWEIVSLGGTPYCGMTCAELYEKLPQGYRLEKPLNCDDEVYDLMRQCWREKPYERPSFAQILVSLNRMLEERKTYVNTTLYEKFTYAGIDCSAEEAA
Sequence of Serine/threonine-protein kinase WNK2 (Homo sapiens) (Q9Y3S1 whole entry): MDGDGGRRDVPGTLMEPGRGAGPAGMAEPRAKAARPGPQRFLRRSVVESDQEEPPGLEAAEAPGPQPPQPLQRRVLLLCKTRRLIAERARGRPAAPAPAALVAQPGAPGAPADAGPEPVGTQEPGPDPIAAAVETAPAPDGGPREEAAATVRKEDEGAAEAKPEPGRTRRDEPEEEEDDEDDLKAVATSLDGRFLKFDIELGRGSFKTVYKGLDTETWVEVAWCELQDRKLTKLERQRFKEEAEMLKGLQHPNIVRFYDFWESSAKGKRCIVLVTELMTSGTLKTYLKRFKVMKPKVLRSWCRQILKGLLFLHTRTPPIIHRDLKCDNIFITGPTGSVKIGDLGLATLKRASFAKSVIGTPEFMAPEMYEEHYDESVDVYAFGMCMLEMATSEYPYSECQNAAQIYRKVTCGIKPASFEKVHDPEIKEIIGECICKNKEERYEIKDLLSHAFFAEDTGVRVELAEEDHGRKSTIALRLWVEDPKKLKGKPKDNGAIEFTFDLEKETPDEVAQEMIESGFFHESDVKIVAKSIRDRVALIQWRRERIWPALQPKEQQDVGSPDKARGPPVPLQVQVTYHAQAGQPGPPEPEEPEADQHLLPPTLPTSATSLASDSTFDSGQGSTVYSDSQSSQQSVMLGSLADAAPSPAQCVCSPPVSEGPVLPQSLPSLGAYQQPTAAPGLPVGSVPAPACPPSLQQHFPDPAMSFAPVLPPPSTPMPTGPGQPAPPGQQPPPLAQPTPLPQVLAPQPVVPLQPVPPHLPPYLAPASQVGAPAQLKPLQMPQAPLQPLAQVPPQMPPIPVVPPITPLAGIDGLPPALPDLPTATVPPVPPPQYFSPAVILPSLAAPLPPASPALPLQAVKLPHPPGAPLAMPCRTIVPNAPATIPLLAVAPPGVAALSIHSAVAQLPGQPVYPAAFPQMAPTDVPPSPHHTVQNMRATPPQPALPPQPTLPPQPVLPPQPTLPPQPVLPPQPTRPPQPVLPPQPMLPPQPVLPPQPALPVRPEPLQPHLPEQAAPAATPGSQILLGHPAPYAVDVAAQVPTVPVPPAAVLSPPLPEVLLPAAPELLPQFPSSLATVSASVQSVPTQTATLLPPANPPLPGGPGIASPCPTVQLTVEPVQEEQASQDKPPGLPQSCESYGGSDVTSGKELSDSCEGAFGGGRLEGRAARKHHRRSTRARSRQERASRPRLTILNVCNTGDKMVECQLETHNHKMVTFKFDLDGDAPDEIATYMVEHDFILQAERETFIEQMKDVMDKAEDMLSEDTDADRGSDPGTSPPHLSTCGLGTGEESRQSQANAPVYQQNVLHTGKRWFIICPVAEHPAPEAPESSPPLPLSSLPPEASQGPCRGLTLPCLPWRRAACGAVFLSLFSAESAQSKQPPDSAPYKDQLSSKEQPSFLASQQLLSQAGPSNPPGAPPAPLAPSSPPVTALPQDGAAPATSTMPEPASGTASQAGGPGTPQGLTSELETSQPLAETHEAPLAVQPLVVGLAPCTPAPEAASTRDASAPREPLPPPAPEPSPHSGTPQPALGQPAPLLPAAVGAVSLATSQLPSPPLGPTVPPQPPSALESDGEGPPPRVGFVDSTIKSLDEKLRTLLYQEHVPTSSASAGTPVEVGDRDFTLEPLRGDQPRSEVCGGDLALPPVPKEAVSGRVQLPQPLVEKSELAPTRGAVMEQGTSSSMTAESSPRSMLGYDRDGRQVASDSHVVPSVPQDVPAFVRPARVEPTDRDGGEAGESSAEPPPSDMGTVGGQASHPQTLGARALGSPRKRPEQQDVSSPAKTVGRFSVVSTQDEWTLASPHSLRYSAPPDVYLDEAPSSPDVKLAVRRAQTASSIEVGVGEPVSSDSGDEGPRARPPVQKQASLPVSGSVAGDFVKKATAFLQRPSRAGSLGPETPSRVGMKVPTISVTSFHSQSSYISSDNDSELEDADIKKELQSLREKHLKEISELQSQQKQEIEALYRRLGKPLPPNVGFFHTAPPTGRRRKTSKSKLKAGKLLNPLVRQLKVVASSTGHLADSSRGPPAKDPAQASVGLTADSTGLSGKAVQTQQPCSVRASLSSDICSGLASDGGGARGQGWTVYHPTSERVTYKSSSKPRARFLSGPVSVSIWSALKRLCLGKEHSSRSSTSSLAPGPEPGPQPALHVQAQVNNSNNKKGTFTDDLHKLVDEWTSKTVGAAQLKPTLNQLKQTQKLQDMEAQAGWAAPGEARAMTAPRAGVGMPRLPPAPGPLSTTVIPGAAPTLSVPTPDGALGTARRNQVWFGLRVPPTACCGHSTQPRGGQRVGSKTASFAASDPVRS
Sequence of BDNF/NT-3 growth factors receptor (Homo sapiens) (Q16620 32-822 limits assumed): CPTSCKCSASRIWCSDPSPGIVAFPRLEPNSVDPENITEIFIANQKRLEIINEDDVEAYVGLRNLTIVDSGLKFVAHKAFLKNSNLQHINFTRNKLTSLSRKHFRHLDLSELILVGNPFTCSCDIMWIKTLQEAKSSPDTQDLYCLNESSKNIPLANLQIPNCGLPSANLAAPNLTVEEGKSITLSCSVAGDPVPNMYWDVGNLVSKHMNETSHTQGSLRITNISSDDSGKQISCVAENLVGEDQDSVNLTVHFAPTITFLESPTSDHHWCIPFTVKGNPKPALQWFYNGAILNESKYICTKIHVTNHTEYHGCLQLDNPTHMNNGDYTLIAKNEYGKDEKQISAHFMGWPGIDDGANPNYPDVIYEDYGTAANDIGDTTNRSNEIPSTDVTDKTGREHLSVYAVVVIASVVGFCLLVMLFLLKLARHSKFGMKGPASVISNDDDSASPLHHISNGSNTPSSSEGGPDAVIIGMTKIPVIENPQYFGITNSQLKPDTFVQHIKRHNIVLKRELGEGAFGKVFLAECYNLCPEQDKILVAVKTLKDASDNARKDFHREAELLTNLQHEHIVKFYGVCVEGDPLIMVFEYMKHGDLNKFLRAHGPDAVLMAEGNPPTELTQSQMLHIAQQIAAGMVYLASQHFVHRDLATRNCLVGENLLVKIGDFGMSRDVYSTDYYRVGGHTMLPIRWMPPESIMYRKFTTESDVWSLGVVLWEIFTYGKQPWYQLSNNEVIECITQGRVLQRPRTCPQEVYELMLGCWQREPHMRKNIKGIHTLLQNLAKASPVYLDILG

SMILES | residual activity [1] [%] | residual activity [2] [%] | residual activity [3] [%] | residual activity [4] [%] | residual activity [5] [%] | residual activity [6] [%] | residual activity [7] [%] | residual activity [8] [%] | residual activity [9] [%] | residual activity [10] [%] | residual activity [11] [%] | residual activity [12] [%] | residual activity [13] [%] | residual activity [14] | residual activity [15] [%] | residual activity [16] | residual activity [17] [%] | residual activity [18] [%] | residual activity [19] [%] | residual activity [20] [%]
c1ccc(-c2n[nH]cc2-c2ccnc3ccccc23)nc1 | 91 | 92 | 93 | 88 | 91 | 91 | 90 | 72 | 76 | 64 | 97 | 100 | 98 | 95% (inactive) | 67 | 105% (inactive) |  |  |  | 
c1ccc2c(-c3ccncc3)c[nH]c2c1 | 94 | 89 | 95 | 103 | 85 | 77 | 88 | 91 | 55 | 97 | 97 | 104 | 82 | 101% (inactive) | 88 | 107% (inactive) | 134 | 110 | 109 | 104
Cc1cccc(-c2[nH]c(C(C)(C)C)nc2-c2ccc3c(c2)OCO3)n1 | 101 | 90 | 94 | 97 | 91 | 101 | 83 | 92 | 106 | 98 | 94 | 104 | 96 | 105% (inactive) | 71 | 106% (inactive) |  |  |  | 
CCN(CC)C(=O)c1ccc(Nc2nc(OCC3CCCCC3)c3nc[nH]c3n2)cc1 | 14 | 2 | 14 | 24 | 2 |  | 8 | 8 | 0 | 5 | 35 | 36 | 8 |  |  | 96% (inactive) | 36 | 2 | 49 | 80
COc1cc2ncnc(Nc3ccc(O)c(Br)c3)c2cc1OC | 87 | 62 | 91 | 76 | 34 | 61 | 53 | 82 | 44 | 46 | 76 | 91 | 50 | 83% (inactive) | 56 | 96% (inactive) | 110 | 87 | 81 | 89
N#CCCc1ccc2c(c1)-c1[nH]c3ccc([N+](=O)[O-])cc3c1CC(=O)N2 | 39 | 21 |  |  | 29 |  |  | 54 | 23 | 9 | 21 | 33 | 6 |  |  |  | 71 | 65 | 26 | 47
O=Nc1c(-c2c(O)[nH]c3ccccc23)[nH]c2ccccc12 | 78 | 53 | 78 | 64 | 22 | 103 | 41 | 0 | 0 | 11 | 59 | 55 | 12 | 71% (inactive) | 28 | 90% (inactive) | 0 | 0 | 45 | 93
O=C1Nc2ccc(Br)cc2/C1=C\c1cc2c([nH]1)CCCC2 |  |  |  | 105 |  | 110 |  | 19 | 20 | 76 |  | 52 | 55 |  |  | 110% (inactive) | 48 | 44 | 107 | 
